Measurements: PubChem BioAssay (Tox21)
Values without a mark were called inactive. Records with an inconclusive call do not appear. A call without a number means that no potency is given here. The source made the active and inactive calls. Unless noted, the call rests on the fitted dose curve; in most records, active means well fitted curve in the direction sought with a large enough effect in the repeat runs; inconclusive means weak or mixed curves; inactive means no such curve, though single readings can be large; an effect the other way counts as inactive or inconclusive.

Legend:
[1] = qHTS assay to identify small molecule agonists of the sonic hedgehog signaling (Shh) pathway - cell viability counter screen (AID 1259366); further: nearly all actives have a fitted effect of over 50% in size
Procedure, shortened: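 Cytotoxicity counter screen run in the same wells as the Shh reporter assay. NIH/3T3 cells carrying a Gli1 response element–driven luciferase were treated with DMSO-dissolved compounds for 24hr, and live-cell protease activity was measured with CellTiter-Fluor.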

[2] = qHTS assay to identify small molecule antagonists of the sonic hedgehog signaling (Shh) pathway - cell viability counter screen (AID 1259367); further: nearly all actives have a fitted effect of over 55% in size
Procedure, shortened: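 Fluorescence read-out (CellTiter-Fluor, 1 hr at 37C) taken after 23 hr compound treatment of 3T3 Gli1-Luc cells stimulated with conditioned medium. Cells were seeded at 2,000 per well and pre-incubated 4 hr.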

[3] = qHTS assay to identify small molecule agonists of the sonic hedgehog signaling (Shh) pathway (AID 1259368; calls by dose curve;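 further: NIH/3T3-derived 3T3Gli1-Luc cells carrying a stable Gli1-driven firefly luciferase reporter; series mostly up to about 92 µM; nearly all actives have a fitted effect of over 15% in size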)
Procedure, shortened: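 Cells of a mouse NIH/3T3 clone stably expressing luciferase under the Gli1 transcriptional response element are exposed to test chemicals for 24 hr at 37 C. Pathway activation is detected as a rise in luminescence.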

[4] = target: Estrogen receptor beta (Homo sapiens) (UniProt Q92731); experiment: qHTS assay to identify small molecule agonists of the estrogen receptor beta (ER-beta) signaling pathway (AID 1259377; active means well fitted activation curve with a large enough effect in the signal ratio in the repeat runs, not every such curve was filed as active; the % refers to the signal ratio; further: potency means the concentration at half of the fitted maximal effect)
Estrogen receptor beta (Homo sapiens), sequence (Q92731 whole entry, looked up): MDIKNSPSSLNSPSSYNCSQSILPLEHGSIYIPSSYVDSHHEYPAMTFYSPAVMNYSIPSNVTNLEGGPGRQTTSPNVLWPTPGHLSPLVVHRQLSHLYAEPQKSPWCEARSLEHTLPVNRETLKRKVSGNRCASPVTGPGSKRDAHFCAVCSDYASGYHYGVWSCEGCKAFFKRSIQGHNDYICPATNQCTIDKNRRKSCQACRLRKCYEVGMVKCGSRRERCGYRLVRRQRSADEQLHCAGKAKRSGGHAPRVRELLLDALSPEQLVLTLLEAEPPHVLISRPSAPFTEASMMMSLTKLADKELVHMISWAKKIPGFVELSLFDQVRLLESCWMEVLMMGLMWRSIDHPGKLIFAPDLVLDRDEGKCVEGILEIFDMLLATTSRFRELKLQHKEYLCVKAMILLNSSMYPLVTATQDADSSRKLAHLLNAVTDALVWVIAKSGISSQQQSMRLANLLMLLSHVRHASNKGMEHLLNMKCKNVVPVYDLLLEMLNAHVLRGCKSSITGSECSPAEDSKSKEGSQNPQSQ
Procedure, shortened: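 HEK293T ER-beta-UAS-bla; 2% charcoal-stripped FBS; cells pre-incubated 6 hr, compound 16 hr, 37C/5% CO2; LiveBLAzer B/G FRET substrate 2 h RT; fluorescence intensity read.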

[5] = target: Estrogen receptor beta (Homo sapiens) (UniProt Q92731); experiment: qHTS assay to identify small molecule antagonists of the estrogen receptor beta (ER-beta) signaling pathway (AID 1259378; active means well fitted inhibition curve with a large enough effect in the signal ratio in the repeat runs, not every such curve was filed as active; the % refers to the signal ratio)
Procedure, shortened: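 ER-beta-UAS-bla HEK293T cells in 2% charcoal-stripped FBS medium treated with compound plus 1nM final 17-beta-estradiol for 16 hr at 37C. Beta-lactamase reporter read by FRET substrate fluorescence after 2 hours at room temperature.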

[6] = qHTS assay to identify small molecule agonists of the androgen receptor (AR) signaling pathway in the presence of an antagonist - cell viability counter screen (AID 1259379);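 further: MDA-kb2 human breast cancer cells carrying an MMTV luciferase reporter; series mostly up to about 92 µM; nearly all actives have a fitted effect of over 25% in size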
Procedure, shortened: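 Cytotoxicity is assessed by CellTiter-Fluor in MDA-kb2 cells carrying an MMTV-driven luciferase reporter. Cells receive 3.0uM nilutamide plus compounds at 15 concentrations and incubate 16 hr at 37C without CO2 before fluorescence reading.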

[7] = qHTS assay to identify small molecule agonists of the estrogen receptor beta (ER-beta) signaling pathway - cell viability counter screen (AID 1259380); further: nearly all actives have a fitted effect of over 30% in size; further: potency means the concentration at half of the fitted maximal effect
Procedure, shortened: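 Cytotoxicity is measured in parallel with the reporter screen: after 16 hr compound exposure at 37C and a 2 hr LiveBLAzer step, CellTiter-Glo is added to the same ER-beta-UAS-bla HEK293T wells and luminescence read after 30 min.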

[8] = target: Androgen receptor (Homo sapiens) (UniProt P10275); experiment: qHTS assay to identify small molecule agonists of the androgen receptor (AR) signaling pathway in the presence of an antagonist (AID 1259381; calls by dose curve; further: nearly all actives have a fitted effect of over 15% in size)
Androgen receptor (Homo sapiens), sequence (P10275 whole entry, looked up): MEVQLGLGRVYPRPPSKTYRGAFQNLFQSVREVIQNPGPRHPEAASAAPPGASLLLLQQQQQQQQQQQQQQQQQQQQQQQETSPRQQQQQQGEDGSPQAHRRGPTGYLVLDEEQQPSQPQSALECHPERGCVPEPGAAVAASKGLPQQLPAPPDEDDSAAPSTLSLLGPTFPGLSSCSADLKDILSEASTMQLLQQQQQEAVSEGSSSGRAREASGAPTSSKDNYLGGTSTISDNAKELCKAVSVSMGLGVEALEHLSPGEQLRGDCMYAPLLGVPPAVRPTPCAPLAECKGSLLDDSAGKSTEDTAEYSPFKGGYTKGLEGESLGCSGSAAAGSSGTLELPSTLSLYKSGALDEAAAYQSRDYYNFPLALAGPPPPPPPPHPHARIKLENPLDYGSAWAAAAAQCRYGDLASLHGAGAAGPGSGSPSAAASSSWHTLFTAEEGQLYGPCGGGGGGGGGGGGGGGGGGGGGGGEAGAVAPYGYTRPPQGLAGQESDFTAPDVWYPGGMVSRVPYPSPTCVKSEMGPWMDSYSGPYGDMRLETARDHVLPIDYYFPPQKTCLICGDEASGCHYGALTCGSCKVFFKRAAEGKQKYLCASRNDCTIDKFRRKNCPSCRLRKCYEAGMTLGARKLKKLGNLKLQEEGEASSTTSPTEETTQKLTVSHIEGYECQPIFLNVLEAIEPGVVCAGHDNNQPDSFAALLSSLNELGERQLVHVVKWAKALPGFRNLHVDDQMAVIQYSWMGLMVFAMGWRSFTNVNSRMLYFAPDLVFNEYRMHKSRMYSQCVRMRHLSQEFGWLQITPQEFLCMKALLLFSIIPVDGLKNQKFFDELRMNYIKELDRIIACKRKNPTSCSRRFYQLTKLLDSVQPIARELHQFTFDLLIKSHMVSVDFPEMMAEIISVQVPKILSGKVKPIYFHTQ
Procedure, shortened: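 Agonist-mode confirmation screen: human MDA-kb2 cells stably expressing luciferase under an MMTV promoter bearing AR and GR response elements, co-treated with 3.0uM nilutamide (final). Luminescence measured after 16hr compound incubation.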

[9] = qHTS assay to identify small molecule antagonists of the estrogen receptor beta (ER-beta) signaling pathway - cell viability counter screen (AID 1259382); further: series mostly up to about 92 µM; nearly all actives have a fitted effect of over 55% in size
Procedure, shortened: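 Cytotoxicity counter screen multiplexed with the beta-lactamase antagonist assay: GripTite HEK293T ER-beta-bla cells were treated 16 hr with test chemicals in the presence of 1nM 17-beta-estradiol, and viability was measured by CellTiter-Glo.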

[10] = qHTS assay to identify small molecule antagonists of the sonic hedgehog signaling (Shh) pathway (AID 1259369; calls by dose curve; further: nearly all actives have a fitted effect of over 45% in size)
Procedure, shortened: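 Cells are plated and held 4hr at 37 C, compounds (DMSO) are pinned in, conditioned medium is added to stimulate the pathway, and after 24hr luciferase reagent is added for 30min before luminescence is read.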

| SMILES | outcome [1] | outcome [2] | outcome [3] | Potency [4] | outcome [5] | outcome [6] | Potency [7] | outcome [8] | outcome [9] | Potency [10] |
| --- | --- | --- | --- | --- | --- | --- | --- | --- | --- | --- |
| C=C(C)C(=O)OCCCC | inactive | inactive | inactive | inactive | inactive | inactive | inactive | inactive | inactive |  |
| COC(=O)c1cc(Cl)c(NC(C)=O)cc1OC | inactive | inactive | inactive | inactive | inactive | inactive | inactive | inactive | inactive |  |
| CC(=O)Oc1ccc(C(C)=O)cc1 | inactive | inactive | inactive |  |  | inactive | inactive |  | inactive | inactive |
| CC(C)C(=O)Nc1cccc(C2CN3CCSC3=N2)c1 (stereo unspecified) | inactive | inactive | inactive | inactive | inactive | inactive | inactive | inactive | inactive |  |
| Cc1ccccc1C#N | inactive | inactive | inactive |  |  | inactive | inactive |  | inactive | inactive |
| NCC1CCC(C(=O)Oc2ccc(CCC(=O)O)cc2)CC1 (stereo unspecified) | inactive | inactive | inactive | inactive | inactive | inactive | inactive |  | inactive |  |
| CC(C)=CCC/C(C)=C\C#N | inactive | inactive | inactive |  |  | inactive |  |  | inactive | inactive |
| CC(CN1CC(=O)NC(=O)C1)N1CC(=O)NC(=O)C1 (stereo unspecified) | inactive | inactive | inactive | inactive | inactive | inactive | inactive | inactive | inactive |  |
| CCC(=O)OCCOc1ccccc1 | inactive | inactive | inactive |  |  | inactive | inactive |  | inactive | inactive |
| CC(=O)c1c(C)cc(C(C)(C)C)cc1C | inactive | inactive | inactive | inactive | inactive | inactive | inactive |  | inactive |  |
| CC(=O)OC/C=C(/C)CCC=C(C)C | inactive | inactive | inactive |  |  | inactive | inactive |  | inactive | inactive |
| CCN(CC)CC | inactive | inactive | inactive |  |  | inactive | inactive |  | inactive | inactive |
| Cc1ccc(N)nc1 | inactive | inactive | inactive | inactive | inactive | inactive | inactive | inactive | inactive |  |
| O=C(O)Cc1ccccc1Oc1ccc(Cl)cc1Cl | inactive | inactive | inactive |  |  | inactive | inactive |  | inactive | inactive |
| COc1ccc2cc(CCC(C)=O)ccc2c1 | inactive | inactive | inactive | inactive | inactive | inactive | inactive |  | inactive |  |
| CNC(C)=O | inactive | inactive | inactive | inactive | inactive | inactive | inactive |  | inactive |  |
| COC(=O)c1c(C)cc(O)c(C)c1O | inactive | inactive | inactive | inactive | inactive | inactive | inactive |  | inactive |  |
| N#Cc1cc(NC(=O)C(=O)O)c(Cl)c(NC(=O)C(=O)O)c1 | inactive | inactive | inactive |  |  | inactive |  | inactive | inactive |  |
| CCCCNCC | inactive | inactive | inactive |  |  | inactive | inactive |  | inactive |  |
| O=C1CCCc2c(O)cccc21 | inactive | inactive | inactive |  |  | inactive | inactive | inactive | inactive |  |
| N=C(N)S(=O)O | inactive | inactive | inactive |  |  | inactive | inactive |  | inactive |  |
| CC(C)(C)C(=O)NCCCC(=O)O | inactive | inactive | inactive |  |  | inactive | inactive |  |  |  |
| NC(=O)CC[C@@H](N)C(=O)O | inactive | inactive | inactive | inactive |  | inactive | inactive |  | inactive |  |
| Cc1cc(N)no1 | inactive | inactive | inactive | inactive | inactive | inactive | inactive |  | inactive |  |
| CCCCCCCCCCCCCCCC/C=C/C1CC(=O)OC1=O (stereo unspecified) | inactive | inactive | inactive | inactive | inactive | inactive | inactive |  | inactive |  |
| C=CC(=O)OCCOCCOCC | inactive | inactive | inactive | inactive | inactive | inactive | inactive |  | inactive |  |
| CN(C)CCC[C@@]1(c2ccc(F)cc2)OCc2cc(C#N)ccc21 | inactive | inactive | inactive |  |  | inactive | 2.98 µM (active) |  |  |  |
| O=C(O)P(=O)(O)O | inactive | inactive | inactive |  |  | inactive | inactive |  | inactive |  |

| SMILES | outcome [1] | outcome [2] | outcome [3] | Potency [4] | outcome [5] | outcome [6] | Potency [7] | outcome [8] | outcome [9] | Potency [10] |
| --- | --- | --- | --- | --- | --- | --- | --- | --- | --- | --- |
| CCCC(=O)OC | inactive | inactive | inactive | inactive | inactive | inactive | inactive |  | inactive |  |
| CCCCCCCCCCCCCC(=O)OCC | inactive | inactive | inactive |  |  | inactive |  |  | inactive |  |
| CCNC(=O)C(C)OC(=O)Nc1ccccc1 (stereo unspecified) | inactive | inactive | inactive | inactive | inactive | inactive | inactive |  | inactive |  |
| CC(C)C[P+](C)(CC(C)C)CC(C)C | inactive | inactive | inactive |  | inactive | inactive | inactive |  | inactive |  |
| NNC(=O)CCCCC(=O)NN | inactive | inactive | inactive |  |  | inactive | inactive |  | inactive |  |
| CCCCN1C(=O)c2ccccc2C1=O | inactive | inactive | inactive | inactive | inactive | inactive | inactive |  | inactive |  |
| Cc1ccc(S(=O)(=O)NC(=O)NN2CC3CCCC3C2)cc1 (stereo unspecified) | inactive | inactive | inactive |  |  | inactive | inactive |  | inactive |  |
| O=C(c1ccccc1)c1cccc(O)c1 | inactive | inactive | inactive | 12.4 µM (active) |  | inactive | inactive | inactive | inactive |  |
| O=S(=O)(O)c1ccc(Cl)cc1 | inactive | inactive | inactive | inactive | inactive | inactive | inactive |  | inactive |  |
| O=Cc1ccc(C(=O)O)cc1 | inactive | inactive | inactive |  |  | inactive | inactive |  | inactive |  |
| C[Si](C)(C)O[Si](O)(O)O | inactive | inactive | inactive |  |  | inactive | inactive |  | inactive |  |
| CC(=O)c1ccc2ccc3ccccc3c2c1 | inactive | inactive | inactive |  |  | inactive |  |  | inactive |  |
| CN(C)CCc1c[nH]c2ccc(C[C@H]3COC(=O)N3)cc12 | inactive | inactive | inactive | inactive | inactive | inactive | inactive |  | inactive |  |
| CCCC[O][Al]([O]CCCC)[O]CCCC | inactive | inactive | inactive |  |  | inactive | inactive |  | inactive |  |
| CCCCOCCCC | inactive | inactive | inactive |  |  | inactive | inactive |  | inactive |  |
| Cc1ccc(NC(N)=O)cc1 | inactive | inactive | inactive | inactive | inactive | inactive | inactive |  | inactive |  |
| C/C(=N\O)c1ccc(OCC(=O)N2CCCCC2)cc1 | inactive | inactive |  | inactive | inactive | inactive | inactive | inactive | inactive | inactive |
| CC1(C)S[C@@H]2[C@H](NC(=O)Cc3ccccc3)C(=O)N2[C@H]1C(=O)O (tested in a mixture with another compound) | inactive | inactive | inactive | inactive | inactive | inactive | inactive |  | inactive |  |
| O=C1Nc2ccccc2C1=O | inactive | inactive | inactive | inactive | inactive | inactive |  |  | inactive |  |
| CCCCC(CC)COC(=O)CC#N (stereo unspecified) | inactive | inactive | inactive | inactive | inactive | inactive | inactive |  | inactive |  |
| CC(=O)SC[C@@H](C)C(=O)N1CCC[C@H]1C(=O)N[C@@H](Cc1ccccc1)C(=O)O | inactive | inactive | inactive |  |  | inactive | inactive |  | inactive |  |
| CC(C)(C)OC(=O)c1ccccc1C(=O)O | inactive | inactive | inactive |  |  | inactive | inactive |  | inactive |  |
| O=C(O)Cc1c(Cl)ccc(Cl)c1Cl | inactive | inactive | inactive | inactive | inactive | inactive | inactive |  | inactive |  |
| CC(C)(C)C(=O)CCc1ccc(Cl)cc1 | inactive | inactive | inactive | inactive | inactive | inactive | inactive |  | inactive |  |
| C=CC(=O)CC | inactive | inactive | inactive | inactive | inactive | inactive | inactive |  | inactive |  |
| CC(C)(C)c1ccc(C(=O)CCCCl)cc1 | inactive | inactive | inactive | inactive | inactive | inactive | inactive |  | inactive |  |
| COCCCOc1cc(C[C@@H](C[C@H](N)[C@@H](O)C[C@H](C(=O)NCC(C)(C)C(N)=O)C(C)C)C(C)C)ccc1OC | inactive |  | inactive |  |  | inactive | inactive |  | inactive | inactive |
